In PubChem BioAssay (NCATS) one finds Potency data, which are given here for 28 compounds.

Records with an inconclusive call do not appear. A call without a number means that no potency is given here. The source made the active and inactive calls. Calls follow the shape of the dose curve; as a rule, active = well fitted inhibition curve with a large enough effect; inconclusive = small, poorly fitted or top-dose-only effect; inactive = no such curve, though single readings can be large or run the other way. *1 amine or outer side, *2 acyl side, *3 side chain or, on linkers, in order; H or OH if unused. Where a SMILES comes first, the peptide text is derived from it. [ ]: non-standard residue; d: D form. X4 = CC(C)=CCc1cc(C(O)C(N[*:1])C(=O)[*:2])ccc1O

The first assay relates to Zika virus NS2B-NS3 protease (unlinked complex). Kind of assay: Primary screen GU Rhodamine qHTS for Zika virus inhibitors: Unlinked NS2B-NS3 protease assay (AID 1347159). Also: nearly all actives have a fitted effect of over 60% in size. The settings on record: Recombinant ZIKV NS2B-NS3 protease, Rhodamine110 substrate fluorescence; series mostly up to 107 µM. Put shortly:
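Buffer 10 mM Tris-HCl pH 8.0, 0.01% Tween 20. Unlinked protease 25 nM; compound preincubation 15 min, RT, protected from light. Substrate Rhod110, 1.5 microM; ~15% conversion in 15 min.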
(Quantitative high-throughput screening tests each substance at several concentrations.)
For the compound `COc1ccc(CC2C(=O)NC(C)C(=O)N(C)C3Cc4ccc(cc4)Oc4cc(ccc4OC4OC(CO)C(O)C(O)C4O)CC(C(=O)NC(C)C(=O)NC(C)C(=O)N2C)N(C)C3=O)cc1` (stereo not drawn), the Potency entry is “inactive”.

With `C=CC(=O)Nc1cccc(Nc2nc(Nc3ccc(N4CCN(C(C)=O)CC4)cc3OC)ncc2C(F)(F)F)c1`, the Potency result is “inactive”.

With `CC(=O)O[C@@H](CO[C@@H]1O[C@H](CO)[C@H](O)[C@H](O)[C@H]1O)[C@]1(C)C=C2CC[C@@H]3C(C)(C)[C@@H](O)CC[C@@]3(C)[C@@H]2CC1`, the Potency entry is “inactive”.

For a further assay, the system named is Zika virus NS2B-NS3 protease (linked construct). Kind of assay: Primary screen NINDS Rhodamine qHTS for Zika virus inhibitors (AID 1347160). Also: nearly all actives have a fitted effect of over 55% in size. Conditions: purified NS2B-NS3 protease, Rhodamine110 substrate fluorescence; series mostly up to 57.1 µM. Put shortly:
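Aprotinin served as in-plate control. Conditions: 25 nM linked NS2B-NS3, pH 8.0 Tris buffer, titrated compounds, 15 min preincubation and 15 min reaction with 1.5 microM Rhod110 substrate at room temperature.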
In the case of `O=C(c1cc2c(cc1F)OC(c1ccc(F)cc1)(c1ccc(Cl)cc1Cl)O2)N1CCOCC1` (stereo not drawn), the Potency result was “inactive”.

As to `CC(C)O[C@@H]1O[C@H](CO)[C@@H](O)[C@H](O)[C@H]1O`, the Potency entry was “inactive”.

Regarding `COc1ccc(-c2cnc(-c3cccc4c3-c3ccccc3C4=O)o2)cc1`, the Potency entry is “inactive”.

Regarding `O=C(c1cccc(Cl)c1F)N1CCN(Cc2cccc(Nc3nccs3)n2)CC1`, the Potency result is “inactive”.

`C=C1CC[C@@H]2[C@@](C)(CO[C@@H]3O[C@H](CO)C(O)[C@H](O)C3O)[C@H](O)CC[C@@]2(C)[C@@H]1CC/C(C)=C/CO` (stereo partly drawn): the Potency result was “inactive”.

In the case of `COc1ccc(CCO[C@@H]2CCCC[C@H]2N2CC[C@@H](O)C2)cc1OC`, the Potency result was “inactive”.

Turning to `CO[C@H]1/C=C/[C@@](C)(O)/C=C/C(=O)O[C@H](C)[C@@H](C)CC/C=C/1C`, the Potency entry is “inactive”.

With `CNC(=O)c1ccccc1Nc1nc(Nc2ccc3c(c2OC)CCCC(N2CCN(CCO)CC2)C3)ncc1Cl` (stereo not drawn), the Potency result is “inactive”.

Turning to `COc1c(C)c(OCC(O)C(C)(C)O)cc2c1COC2=O` (stereo not drawn), the Potency entry was “inactive”.

With `CCc1c(C)nc2c(-c3cnn(-c4cc(CO)ccn4)c3)c[nH]n2c1=O`, the Potency result is “inactive”.

For the compound `CC[C@]12C=CCN3CC[C@@]4(c5cc([C@@]6(C(=O)OC)C[C@H]7C[C@@H](C(C)(F)F)CN(Cc8c6[nH]c6ccccc86)C7)c(OC)cc5N(C)[C@H]4[C@@](O)(C(=O)OC)[C@@H]1OC(C)=O)[C@@H]32`, the Potency entry is “inactive”.

Consider `CC1(C)CC[C@]2(C(=O)O[C@@H]3O[C@H](CO)[C@@H](O)[C@H](O)[C@H]3O)CC[C@]3(C)C(=CCC4[C@@]5(C)C[C@@H](O)[C@H](O)[C@](C)(C(=O)O)C5CC[C@]43C)C2C1O` (stereo partly drawn), for which the Potency result is “inactive”.

As to `N#Cc1ccc2[nH]cc(CCCCN3CCN(c4ccc5oc(C(N)=O)cc5c4)CC3)c2c1`, the Potency result was “inactive”.

Turning to `COc1cc(/C=C/C(=O)O[C@H]2[C@H](O)[C@@H](CO)O[C@@]2(CO)O[C@H]2O[C@H](CO)[C@@H](O)[C@H](O)[C@H]2O)ccc1O`, the Potency result was “inactive”.

Regarding `COc1cc(O)cc(C)c1C(=O)O[C@@H]1[C@H](O)[C@@H](CO)O[C@H]1n1ccc(=O)[nH]c1=O`, the Potency entry was “inactive”.

For the compound `O=C(Nc1c(-c2cccs2)nc2ccccn12)c1ccc(Cl)cc1`, the Potency entry is “inactive”.

Regarding `Cc1nc2sc(C(=O)NCc3ccncc3)c(N)c2c(C)c1Cl`, the Potency result was “inactive”.

`CC(C)=CCc1cc(C(O)C2NC(=O)CNC(=O)C(Cc3c[nH]c4ccccc34)NC(=O)C3CCCN3C(=O)CNC(=O)C(C(C)C)NC(=O)CNC2=O)ccc1O` (stereo not drawn) (cyclo(G[X4]GVGPW); configuration not given here): the Potency entry was “inactive”.

Turning to `CC1(C(=O)O)CCCC2(C)C3=CCC4CC3(CCC12)CC4CO` (stereo not drawn), the Potency entry was “inactive”.

For the compound `C[C@@H]1O[C@@H](O[C@@H]2[C@@H](O)[C@@H](O[C@]3(CO)O[C@H](CO)[C@@H](O)[C@@H]3OC(=O)/C=C/c3ccc(O)cc3)O[C@H](CO)[C@H]2OC(=O)/C=C/c2ccc(O)cc2)[C@H](O)[C@H](O)[C@H]1O[C@@H]1O[C@@H](C)[C@H](O[C@@H]2OC[C@](O)(CO)[C@H]2O)[C@@H](O)[C@H]1O`, the Potency entry is “inactive”.

On to `CC(O)(CC(=O)O)CC(=O)OCc1ccc(O[C@@H]2O[C@H](CO)[C@@H](O)[C@H](O)[C@H]2O)cc1` (stereo partly drawn), for which the Potency entry was “inactive”.

As for `C[C@@H]([C@@H](O)c1ccc(O)cc1)N1CCC(O)(c2ccccc2)CC1`, the Potency entry is “inactive”.

In the case of `O=C(CCCCN1CCOCC1)Nc1ccc(-c2cccnc2)cc1`, the Potency entry was “inactive”.

Consider `CC1(C)CC[C@]2(C(=O)O[C@@H]3O[C@H](CO)[C@@H](O)[C@H](O)[C@H]3O)CC[C@]3(C)C(=CCC4[C@@]5(C)CC[C@H](O[C@@H]6O[C@H](C(=O)O)[C@@H](O)[C@H](O[C@@H]7O[C@H](CO)[C@H](O)[C@H](O)[C@H]7O)[C@H]6O)C(C)(C)C5CC[C@]43C)C2C1` (stereo partly drawn), for which the Potency entry is “inactive”.

Take `C=C(C)[C@@H]1CC[C@]2(C)CC[C@]3(C)[C@H](CC[C@@H]4[C@@]5(C)CC[C@@H](O)C(C)(C)[C@@H]5CC[C@]43C)[C@@H]12`: the Potency result was “inactive”.
